# Source: article PMC5540273 (PLoS ONE, 2017)
# Legend:
# Settings in all cases: concentration: 1 μM,replicates: in singlicate; n = 1
# NEK11 = system: NEK11
# NEK1 = system: NEK1
# NEK2 = system: NEK2
# NEK3 = system: NEK3
# NEK4 = system: NEK4
# NEK5 = system: NEK5
# NEK6 = system: NEK6
# NEK7 = system: NEK7
# NEK9 = system: NEK9
# NIK = system: T1, NIK
# T1 construct: gene MAP3K14
# 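Further: KINOMEscan kinase panel screen.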
Structure (SMILES),%Inh (NEK11) [%],%Inh (NEK1) [%],%Inh (NEK2) [%],%Inh (NEK3) [%],%Inh (NEK4) [%],%Inh (NEK5) [%],%Inh (NEK6) [%],%Inh (NEK7) [%],%Inh (NEK9) [%],%Inh (NIK) [%]
CC(=O)c1c(-c2ccncc2)[nH]c(-c2ccncc2)c1C [GW493036],0,0,0,47,4,19,0,0,27,28
C[C@@H]1CCN(C(=O)N2CCCC2)C[C@@H]1N(C)c1ncnc2[nH]ccc12,0,4,0,39,5,0,8,0,0,0
CN1CCN(CCNc2nc3cc(Oc4ccc(NC(=O)Nc5cc(C(F)(F)F)ccc5F)cc4)ccc3[nH]2)CC1.Cl.Cl [GW768504],0,0,0,20,0,1,0,0,0,0
C[C@@H]1CNc2c(sc3ccc4nc(-c5ccc(O)cc5)ccc4c23)C(=O)N1,0,0,0,20,0,0,38,11,8,84
Cc1ccc2c(-c3ccnc(Nc4ccc(C(F)(F)F)cc4)n3)cnn2n1 [GW819776],0,0,0,78,9,84,0,2,6,10
Cl.Nc1n[nH]c2cc(-c3ccccn3)ccc12 [GSK2189892],0,0,0,1,0,0,0,0,3,0
COC(=O)c1cccc(NC(=O)NC2CCN(c3ccnc(NCc4ccc(F)cc4)n3)CC2)c1 [GSK1379860],7,0,0,0,6,0,0,4,0,8
